# The panel holds about 83,000 compounds, 20% with a hit somewhere; the sample as a whole holds those more often.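 For each line, cells grew in 96-well plates with the test compound present at a single concentration for 48 hours.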 Calls of active or inactive are those of the source. Rule for the calls: active = growth percent below 10; inactive = the rest.
# Test system: HOP-62 NSCLC
# Assay: NCI-60 one-dose screen, 48 h (100 = growth as untreated, 0 = no growth, -100 = all killed)
# Conditions: 10 µM unless noted
row,Structure (SMILES),growth
1,CCCCCCCCCCCCCCCCCCOc1ccccc1CC(=O)OCCC[N+](C)(C)C,67.1% (inactive)
2,Cn1c(-c2c(N)n(Cc3cccnc3)c3nc(C#N)c(C#N)nc23)nc2ccccc21,95.3% (inactive)
3,COc1ccc(-c2nc3ccc4[nH]ncc4c3c3c2CCCC3)cc1B(O)O,51.3% (inactive)
4,COc1ccc(/C=N/C2=C(C#N)C(c3ccc(OC)cc3)c3ccc4ccccc4c3O2)cc1 (stereo unspecified),67% (inactive)
5,COC1=CC(=O)C[C@@H](C)[C@]12Oc1c(Cl)c(OC)cc(OC)c1C2=O,88.3% (inactive)
6,Cc1ccc(NS(=O)(=O)c2ccc3c(c2)C2OCCC2C(c2ccc(C(=O)C(C)C)cc2)N3)cc1C (stereo unspecified),70.3% (inactive)
7,NC(=O)c1ccc[n+](Cc2ccc(Cl)cc2Cl)c1,88.3% (inactive)
8,CC(=O)OC1CCC2(C)C(=CC3C4CCC(=O)C4(C)CCC32)C1 (stereo unspecified),111% (inactive)
9,CNC(=O)CCN1CCN(CC/C=C2\c3ccccc3Sc3ccc(Cl)cc32)CC1,102% (inactive)
10,Clc1ccc(-c2c3ccc(=[N+]4CCCCC4)cc-3oc3cc(N4CCCCC4)ccc23)cc1,-89% (active)
11,Cc1nc2c(c(N3CCCc4ccccc43)n1)CCC2,4.68% (active)
12,N#Cc1c2c(nn(-c3ccccc3)c1=O)C(O)=C([N+](=O)[O-])C(c1ccccc1)C2 (stereo unspecified),78.3% (inactive)
13,c1ccc2c(c1)nc(CN1CCOCC1)n1cc(N3CCCC3)nc21,87.5% (inactive)
14,N=C1C(c2nc(-c3ccc(Br)cc3)cs2)=C(O)CN1Cc1cccnc1,43.6% (inactive)
15,CC/C=C\C[C@H](O)C/C=C1/C(=O)C=C[C@@H]1C/C=C\CCCCO,6.06% (active)
16,O=C(CCc1nnc(CN(c2ccccc2)c2ccccc2)o1)c1nc2ccccc2[nH]1,89.1% (inactive)
17,Cc1ccc(NCCN(C)C)c2c(=O)c3ccccc3sc12,36.2% (inactive)
18,O=C(N/N=C/c1ccncc1)c1ccc(C(F)(F)F)nc1Nc1cccc(C(F)(F)F)c1,13.3% (inactive)
19,CC1(c2ccccc2)NC(=O)N(NC(=O)CSc2nc(-c3cccs3)nc3ccccc23)C1=O (stereo unspecified),88.7% (inactive)

row,Structure (SMILES),growth
1,NC(=O)c1ccc[n+]([C@@H]2O[C@H](COP(=O)([O-])OP(=O)(O)OC[C@H]3O[C@@H](n4cnc5c(N)ncnc54)[C@H](O)[C@@H]3O)[C@@H](O)[C@H]2O)c1,108% (inactive)
2,COc1cc(C2CC(c3cc(OC)c(OCCCOc4ccc(-n5c(/C=C/c6ccccc6)nc6ccccc6c5=O)cc4)c(OC)c3)=NO2)cc(OC)c1OC (stereo unspecified),122% (inactive)
3,COc1cc(Cn2ncc3ccc(NC(=O)c4cc5ccccc5oc4=N)cc32)cc(OC)c1OC,64.9% (inactive)
4,CCOc1c(C#N)nnc2c(C#N)c(NC(=O)c3ccccc3)nn12,96.6% (inactive)
5,COc1cc2c(cc1-c1c(C)noc1C)ncc1nc(C3CCCCC3)n(C3CCC(OC(F)F)CC3)c12 (stereo unspecified),38.3% (inactive)
6,Cc1cc(=O)[nH]c(N=Nc2c(O)[nH]c3ccccc23)n1,119% (inactive)
7,COc1ccc(/C=C/c2c(C(=O)/C=C/c3ccc(F)cc3)c(C)nc3ccccc23)cc1,57.5% (inactive)
8,CCCCN(CCCC)CC(C)(C)C(O)c1ccc(OC)c2ccccc12 (stereo unspecified),73.7% (inactive)
9,Cc1c(C)c2c(c(C)c1OCC(=O)O)CC[C@@](C)(CCC[C@@H](C)CCC[C@@H](C)CCCC(C)C)O2,2.69% [50 µM] (active)
10,Cn1c(I)c(C#C[Si](C)(C)C)c(=O)n(C(=O)c2ccccc2)c1=O,59.1% (inactive)
11,O=C(NCCCNc1cc(-c2cn(-c3ccccc3)nc2-c2cccc(O)c2)ccn1)c1ccc(F)cc1,26.2% (inactive)
12,Cc1ccc2c(c1)Sc1c(ccc3ccccc13)N2,-2.75% (active)
13,O=C(Nc1ccc(-n2cc(-c3ccncc3)c(-c3ccc(Cl)c(O)c3)n2)cc1)N1CCOCC1,95.7% (inactive)
14,Cc1cccc(Cc2cnc(NC(=O)c3ccc4nnsc4c3)s2)c1,79.8% (inactive)
15,CC(=O)c1ccc(NCC(=O)Nc2ccccn2)cc1,98.7% (inactive)
16,COC(=O)c1ccc(C2Nc3ccc(S(=O)(=O)Nc4ccc(C)c(C)c4)cc3C3OCCC23)cc1 (stereo unspecified),87.3% (inactive)
17,Cc1ccc(-c2cc(-c3cccnc3)[nH]c(=O)c2C#N)cc1,107% (inactive)
18,Cn1ccc2c(c1=O)C(=O)c1nccc3c1c-2nc1ccccc13,-86.6% (active)
19,CCc1ccccc1-n1c(N)c(C#N)c(-c2ccc(N(C)C)cc2)c(C#N)c1=O,106% (inactive)

# Test system: NCI-H460 lung
# Assay: as above
# Conditions: 10 µM unless noted
row,Structure (SMILES),growth
1,CCCCCCCCCCCCCCCCCCOc1ccccc1CC(=O)OCCC[N+](C)(C)C,80.1% (inactive)
2,Cn1c(-c2c(N)n(Cc3cccnc3)c3nc(C#N)c(C#N)nc23)nc2ccccc21,106% (inactive)
3,COc1ccc(-c2nc3ccc4[nH]ncc4c3c3c2CCCC3)cc1B(O)O,35.3% (inactive)
4,COc1ccc(/C=N/C2=C(C#N)C(c3ccc(OC)cc3)c3ccc4ccccc4c3O2)cc1 (stereo unspecified),75.6% (inactive)
5,COC1=CC(=O)C[C@@H](C)[C@]12Oc1c(Cl)c(OC)cc(OC)c1C2=O,110% (inactive)
6,Cc1ccc(NS(=O)(=O)c2ccc3c(c2)C2OCCC2C(c2ccc(C(=O)C(C)C)cc2)N3)cc1C (stereo unspecified),31.7% (inactive)
7,NC(=O)c1ccc[n+](Cc2ccc(Cl)cc2Cl)c1,102% (inactive)
8,CC(=O)OC1CCC2(C)C(=CC3C4CCC(=O)C4(C)CCC32)C1 (stereo unspecified),108% (inactive)
9,CNC(=O)CCN1CCN(CC/C=C2\c3ccccc3Sc3ccc(Cl)cc32)CC1,92.6% (inactive)
10,Clc1ccc(-c2c3ccc(=[N+]4CCCCC4)cc-3oc3cc(N4CCCCC4)ccc23)cc1,-76.2% (active)
11,Cc1nc2c(c(N3CCCc4ccccc43)n1)CCC2,3.12% (active)
12,N#Cc1c2c(nn(-c3ccccc3)c1=O)C(O)=C([N+](=O)[O-])C(c1ccccc1)C2 (stereo unspecified),91.6% (inactive)
13,c1ccc2c(c1)nc(CN1CCOCC1)n1cc(N3CCCC3)nc21,117% (inactive)
14,N=C1C(c2nc(-c3ccc(Br)cc3)cs2)=C(O)CN1Cc1cccnc1,66.7% (inactive)
15,CC/C=C\C[C@H](O)C/C=C1/C(=O)C=C[C@@H]1C/C=C\CCCCO,0.172% (active)
16,O=C(CCc1nnc(CN(c2ccccc2)c2ccccc2)o1)c1nc2ccccc2[nH]1,99.6% (inactive)
17,Cc1ccc(NCCN(C)C)c2c(=O)c3ccccc3sc12,-14.5% (active)
18,O=C(N/N=C/c1ccncc1)c1ccc(C(F)(F)F)nc1Nc1cccc(C(F)(F)F)c1,14.3% (inactive)
19,CC1(c2ccccc2)NC(=O)N(NC(=O)CSc2nc(-c3cccs3)nc3ccccc23)C1=O (stereo unspecified),107% (inactive)

row,Structure (SMILES),growth
1,NC(=O)c1ccc[n+]([C@@H]2O[C@H](COP(=O)([O-])OP(=O)(O)OC[C@H]3O[C@@H](n4cnc5c(N)ncnc54)[C@H](O)[C@@H]3O)[C@@H](O)[C@H]2O)c1,104% (inactive)
2,COc1cc(C2CC(c3cc(OC)c(OCCCOc4ccc(-n5c(/C=C/c6ccccc6)nc6ccccc6c5=O)cc4)c(OC)c3)=NO2)cc(OC)c1OC (stereo unspecified),113% (inactive)
3,COc1cc(Cn2ncc3ccc(NC(=O)c4cc5ccccc5oc4=N)cc32)cc(OC)c1OC,91% (inactive)
4,CCOc1c(C#N)nnc2c(C#N)c(NC(=O)c3ccccc3)nn12,111% (inactive)
5,COc1cc2c(cc1-c1c(C)noc1C)ncc1nc(C3CCCCC3)n(C3CCC(OC(F)F)CC3)c12 (stereo unspecified),37.3% (inactive)
6,Cc1cc(=O)[nH]c(N=Nc2c(O)[nH]c3ccccc23)n1,105% (inactive)
7,COc1ccc(/C=C/c2c(C(=O)/C=C/c3ccc(F)cc3)c(C)nc3ccccc23)cc1,15.9% (inactive)
8,CCCCN(CCCC)CC(C)(C)C(O)c1ccc(OC)c2ccccc12 (stereo unspecified),39.1% (inactive)
9,Cc1c(C)c2c(c(C)c1OCC(=O)O)CC[C@@](C)(CCC[C@@H](C)CCC[C@@H](C)CCCC(C)C)O2,3.28% [50 µM] (active)
10,Cn1c(I)c(C#C[Si](C)(C)C)c(=O)n(C(=O)c2ccccc2)c1=O,55.4% (inactive)
11,O=C(NCCCNc1cc(-c2cn(-c3ccccc3)nc2-c2cccc(O)c2)ccn1)c1ccc(F)cc1,27.9% (inactive)
12,Cc1ccc2c(c1)Sc1c(ccc3ccccc13)N2,20.8% (inactive)
13,O=C(Nc1ccc(-n2cc(-c3ccncc3)c(-c3ccc(Cl)c(O)c3)n2)cc1)N1CCOCC1,103% (inactive)
14,Cc1cccc(Cc2cnc(NC(=O)c3ccc4nnsc4c3)s2)c1,114% (inactive)
15,CC(=O)c1ccc(NCC(=O)Nc2ccccn2)cc1,104% (inactive)
16,COC(=O)c1ccc(C2Nc3ccc(S(=O)(=O)Nc4ccc(C)c(C)c4)cc3C3OCCC23)cc1 (stereo unspecified),86% (inactive)
17,Cc1ccc(-c2cc(-c3cccnc3)[nH]c(=O)c2C#N)cc1,107% (inactive)
18,Cn1ccc2c(c1=O)C(=O)c1nccc3c1c-2nc1ccccc13,-74.7% (active)
19,CCc1ccccc1-n1c(N)c(C#N)c(-c2ccc(N(C)C)cc2)c(C#N)c1=O,96.4% (inactive)

# — PubChem BioAssay (NCI)
